Hits are enriched below; roughly 1.1% of the tested compounds scored in any of these assays.
GPT2 inhibitor: inhibitors of human GPT2 alanine aminotransferase; Q8TD30; Recombinant GPT2, coupled pyruvate oxidase/HRP Amplex Red fluorescence; Potency, µM (top dose mostly 57.7 µM), for the others: at the top dose activity change, negative = inhibition, usual class: inhibitors; 100,000 tested, 0.25% active; AID 1671188; further: potency means the concentration at half of the fitted maximal effect; nearly all actives have a fitted effect of over 60% in size
Target sequence (Q8TD30 whole entry, looked up): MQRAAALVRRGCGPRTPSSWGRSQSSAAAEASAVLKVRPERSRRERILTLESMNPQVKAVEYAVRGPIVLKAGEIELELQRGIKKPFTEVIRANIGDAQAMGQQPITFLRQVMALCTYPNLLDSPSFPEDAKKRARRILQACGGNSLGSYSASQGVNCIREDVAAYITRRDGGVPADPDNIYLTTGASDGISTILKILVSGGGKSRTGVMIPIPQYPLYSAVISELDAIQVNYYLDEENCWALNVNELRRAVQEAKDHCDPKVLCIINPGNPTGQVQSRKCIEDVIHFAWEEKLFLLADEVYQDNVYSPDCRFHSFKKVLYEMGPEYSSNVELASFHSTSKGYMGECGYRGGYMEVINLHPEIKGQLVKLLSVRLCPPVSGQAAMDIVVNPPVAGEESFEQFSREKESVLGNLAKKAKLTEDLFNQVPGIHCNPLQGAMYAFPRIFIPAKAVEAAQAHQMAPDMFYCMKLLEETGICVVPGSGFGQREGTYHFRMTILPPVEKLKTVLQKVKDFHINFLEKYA
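Fluorescence of coupled pyruvate oxidase/HRP/Amplex Red system (50uM Amplex, 30 min, dark) reports pyruvate formed by GPT2. Enzyme reaction: 10ng/uL GPT2, 2mM L-alanine, 250uM a-KG, 30 min room temperature, pH 7.5; 50uM AOA control.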
HEK293 viab: cell viability loss counter-screen. HEK-293-SNCA-luc viability, GF-AFC fluorescence, 24 h. Potency, µM (highest dose often 57.1 µM), for inactives: at the highest dose activity change, negative = cytotoxicity, usual class: cytotoxic. 150,000 tested, 0.12% active. AID 1671193;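 further: potency means the concentration at half of the fitted maximal effect; 0% = DMSO-treated cells and -100% = medium-only wells without cells; nearly all actives have a fitted effect of over 30% in size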
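Cytotoxicity counterscreen: after 24 h compound treatment of genome-edited SNCA-luciferase HEK-293 cells, live-cell protease substrate GF-AFC read by fluorescence after 30 min; activity scaled between DMSO (0%) and medium-only (-100%), curves Hill-fitted.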
SNCA expr inh: inhibitors of alpha-synuclein (SNCA) gene expression; 140,000 tested, 0.17% active; HEK-293 SNCA-luciferase knock-in, luminescence, 24 h; AID 1671194; Potency, µM (titrated, usually from 57.2 µM), for inactives: top-dose activity change, negative = inhibition, actives largely listed as inhibitors;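 further: potency means the concentration at half of the fitted maximal effect; plate controls were DMSO cells for no effect and cell-free wells for full effect; nearly all actives have a fitted effect of over 45% in size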
IP6K1 inhibitor: blocks human inositol hexakisphosphate kinase 1 | Q92551 | IP6K1 kinase, ADP-Glo luminescence, 2 h; active compounds read low | activity change, % (series mostly up to about 58 µM) | 140,000 tested, 0.81% active | AID 1645851; in the data active means activity change below about -25%
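ADP-Glo luminescence measures ADP made by human IP6K1 during a 2 h RT reaction with ATP/IP6 (mix at 1.3 mM/130 uM); top library doses 57.5 and 19.1 uM final.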
IP6K1 inh cnf: confirmation of human IP6K1 inhibitors | shares compounds with IP6K1 inhibitor | recombinant IP6K1 kinase, ADP-Glo luminescence, 2 h | Potency, µM (top dose mostly 49 µM), for inactives: at the top dose activity change, negative = inhibition, most hits filed as inhibitors | 1,200 tested, 13% active; further: potency means the concentration at half of the fitted maximal effect; nearly all actives have a fitted effect of over 65% in size
An asterisk follows results filed as active; i = inactive; u = inconclusive; x = no result given; [ ] = another dose, or the depositor's remark. Unless noted, the call rests on the fitted dose curve; in most records, active means well fitted curve in the direction sought with a large enough effect; inconclusive means small, poorly fitted or top-dose-only effect, or another doubt; inactive means no such curve, though single readings can be large; an effect the other way counts as inactive or inconclusive. Unless noted, on the % scale 0 is the no-effect control and ±100 the full control effect.

SMILES	GPT2 inhibitor	HEK293 viab	SNCA expr inh	IP6K1 inhibitor	IP6K1 inh cnf
O=C(CCCCn1c(=O)c2ccccc2n(Cc2cccc(Cl)c2)c1=O)NCc1ccc2c(c1)OCO2	x	5%	25%	-28*	-7%
Cc1ccc2c(n1)sc1c(=O)n(-c3cccc(C(F)(F)F)c3)nnc12	x	-4%	21%	-27*	-17%
CC(C)CCNC(=O)C12CCCC=C1N(c1ccccc1)C(=O)CC2 (stereo unspecified)	2%	-10%	-2%	5	x
COc1cc2ncnc(Nc3cccc(Br)c3)c2cc1OC	-5%	5%	44%	x	u
C/C(=C\c1ccccc1)CN1CCC2(CC1)Cc1ccccc1CNC2=O	1%	-16%	10%	9	x
O=C1CCN(S(=O)(=O)c2ccccc2)CCCN(C(=O)CCCc2ccccc2)CCN1	i	4%	-19%	1	x
COc1cccc(CCC(=O)N2CC3CC(C2)[C@H]2CCCC(=O)N2C3)c1 (stereo partly specified)	0%	3%	3%	23	x
COc1ccc(C(=O)N(Cc2cc(OC)c(OC)c(OC)c2)CC2CCCO2)cc1 (stereo unspecified)	x	u	25%	-25*	5%
O=C(NCc1ccco1)c1ccc2c(c1)N(Cc1ccc(Cl)cc1)C(=O)c1ccccc1S2	x	-22%	-20%	-26*	u
CC(=O)c1ccc(OC(=O)c2c(-c3ccccc3Cl)noc2C)cc1	x	9%	52%	-42*	-18%
CCOC(=O)c1ccc(NC(=O)c2csc3c2CCCC3)cc1	x	0%	91%	-33*	u
O=C(Cc1c[nH]c2ncc(-c3cccc(OC(F)(F)F)c3)cc12)NCc1cccnc1	u	-16%[87.6 µM]	-11%[87.6 µM]	-13	x
Cc1cc(C)c(NC(=O)Cn2c(=O)n(-c3ccc(F)cc3)c(=O)c3c(C)c(C(=O)N(C)C)sc32)c(C)c1	x	13%	4%	-27*	-6%
CC(C)NCC(O)c1ccc2ccccc2c1 (stereo unspecified)	i	-3%[23.9 µM]	-11%[25.6 µM]	7	x
O=C1C(N2CCN(Cc3ccc[nH]3)CC2)CCN1Cc1ccccn1 (stereo unspecified)	u	-2%	12%	8	-6%
C[C@@H]1COC(Nc2ccc3ncnc(Nc4ccc(OCc5nccs5)c(Cl)c4)c3c2)=N1	2%	u	-17%	-34*	u
CSc1ccc(CCNC(=O)c2cnc3c(C)cccn3c2=O)cc1	x	13%	31%	-29*	-21%
C[C@H]1[C@@H]2[C@@H](O)C([C@H](C)C(=O)N3CCCC3)CC[C@@]2(C)CC[C@@H]1NC(=O)c1ccccc1 (stereo partly specified)	i	3%[87.6 µM]	-15%[87.6 µM]	-8	x
NC(=O)NC1N=C([O][Al])NC1=O (stereo unspecified)	i	-25%[23.9 µM]	-36%[25.6 µM]	-31*	2%
CSc1ccc(-c2noc(-c3ncn4c3COC(c3ccccc3Cl)C4)n2)cc1 (stereo unspecified)	i	-7%	1%	7	x
O=C(NCC1CCOCC1)Nc1ccc(Cl)cc1C(F)(F)F	i	7%	60%	13	x
COc1cccc(CCC(=O)N2C[C@@H]3CC[C@H](C2)N(CC2CCC2)C3=O)c1	i[11.5 µM]	6%	14%	-31*	-11%
Cc1ccc(-c2csc(=Nc3ccccc3)n2Cc2ccc3c(c2)OCO3)cc1C	x	-11%	99%	-16	x
O=C(NOC[C@H](O)CO)c1ccc(F)c(F)c1Nc1ccc(I)cc1F	i	-5%	-17%	-6	-1%
C#CCNC(=O)C1CN(c2ccc(F)cc2)C(=O)N1 (stereo unspecified)	i	0%[87.6 µM]	-15%[87.6 µM]	1	x
SMILES	GPT2 inhibitor	HEK293 viab	SNCA expr inh	IP6K1 inhibitor	IP6K1 inh cnf
CC(=O)Nc1ccc(NC(=O)c2cc(=O)c3ccccc3o2)cc1	x	-7%	u	0	x
COc1ccc(C2Cn3nnc(C(=O)N4CCN(C(=O)Cc5ccc(F)cc5)CC4)c3CO2)cc1 (stereo unspecified)	i	-10%	u	-10	x
COCCNC(=O)c1ccc2c(=O)n(CCc3ccccc3)c(SCC(=O)CC(=O)OC)nc2c1	x	-3%	-20%	-25*	-10%
O=C1NC(=O)/C(=C/c2ccc(-c3ccc(F)cc3O)o2)S1	-22%	-8%	21%	x	2.6µM*
CCN(CC)Cc1ccc2cc(COC(=O)Nc3ccc(C(=O)NO)cc3)ccc2c1	15µM*	u	-9%	11	x
Cc1ccc(N2CC(c3noc(-c4cc(F)ccc4Cl)n3)CC2=O)cc1 (stereo unspecified)	i	12%	3%	12	x
Cc1ccc(-c2cc(C(=O)N3CCC(c4nc(C5CCOCC5)no4)C3)c3ccccc3n2)cc1C (stereo unspecified)	-4%	u	10µM*	-28*	-2%
N#CCC(C1CCCC1)n1cc(-c2ncnc3[nH]ccc23)cn1 (stereo unspecified)	-4%	-10%	x	-9	-23%
O=C(O)CCCNc1cc(N2CCN(C3CCCCC3)CC2)c2noc3c2c1C(=O)c1ccccc1-3	x	u	u	-34*	u
CCCc1nnc(C[C@@H]2C[C@@H](C(C)C)[C@H](CNCc3cccnc3)C=C2C)o1	-6%[88.5 µM]	-19%[87.6 µM]	u	4	x
COc1ccc(N2Cc3c(NCC4CCCCCC4)ncnc3N(C)CC2=O)cc1	i	-20%	4%	-9	x
O=C(Nc1cccc(C(F)(F)F)c1)c1cc(-c2ccc(Cl)cc2)on1	x	4%	2%	7	x
CC(=O)NCC(=O)N1C2CCC1c1cc(Nc3ncc(C(F)(F)F)c(NC4CCC4)n3)ccc12 (stereo unspecified)	1%	u	x	-18	x
CC(C)c1ccc(CC(=O)N2CCCc3ncc(C(=O)Nc4cccc(Cl)c4)cc32)cc1	3%	u	u	7	x
CNS(=O)(=O)c1ccc(C2CC(=O)Nc3cc(O)c(OC)cc32)cc1 (stereo unspecified)	u	-8%	-10%	1	x
O=C(O)c1cc(-c2ccccc2CO)cc(S(=O)(=O)N2CCCCCC2)c1	4%[11.5 µM]	-2%	2%	-30*	-16%
CCCCC(=O)NC1CCN(c2cnn(Cc3ccccc3)c(=O)c2)CC1	i	-3%	11%	13	x
O=C(O)c1ccc(-c2c[nH]c3ncc(-c4ccccc4)cc23)cc1C1CCCC1	i	5%	u	x	u
O=C(NCc1ccc(F)cc1F)c1ccc(N2CC3CC(C2)[C@H]2CCCC(=O)N2C3)nc1 (stereo partly specified)	i	0%	-5%	16	x
O=C(Cc1c[nH]c2ncc(-c3ccccc3)cc12)N1CCCC1	-27%[88.5 µM]	-19%[87.6 µM]	-20%[87.6 µM]	-13	x
CCOC(=O)c1cccc(NC(=O)CCCn2nc(C)c3c(C)n(-c4ccccc4)nc3c2=O)c1	x	-1%	-10%	-100*	8%
Cc1cccc(N2CCN(C(=O)c3ccc4c(c3)c(C)c(C)n4C)CC2)c1C	x	2%	56%	1	x
COc1ccc(N2C(=O)CSC23C(=O)N(C)c2ccccc23)cc1Cl (stereo unspecified)	x	-1%	-14%	-26*	-18%

Bioassay records as filed in PubChem.
